According to PubChem BioAssay (Tox21):
Values joined by “and” are separate entries in the source; they are usually repeats but may differ in a detail not shown here. Equal values may be shown once. Results filed as inconclusive are left out. A call without a number means that no potency is given here. Active and inactive are the calls of the source. Unless noted, the call rests on the fitted dose curve; in most records, active means well fitted curve in the direction sought with a large enough effect in the repeat runs; inconclusive means weak or mixed curves; inactive means no such curve, though single readings can be large; an effect the other way counts as inactive or inconclusive.

Tests used:
[1] = qHTS assay to identify aromatase inhibitors - cell viability counter screen (AID 743084);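 further: cells stimulated with testosterone during compound exposure; nearly all actives have a fitted effect of over 55% in size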
[2] = target: Aryl hydrocarbon receptor (Homo sapiens) (UniProt P35869); assay: qHTS assay to identify small molecule that activate the aryl hydrocarbon receptor (AhR) signaling pathway (AID 743085); further: nearly all actives have a fitted effect of over 15% in size; further: potency means the concentration at half of the fitted maximal effect;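 on activation: HG2L7.5c1 human HepG2 liver cells with stably integrated DRE-driven firefly reporter; series mostly up to about 70 µM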
In short: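 HepG2 cells stably carrying a 20-DRE firefly luciferase reporter (HG2L7.5c1) treated with compound for 24 hr at 37C. Luciferase read by ONE-Glo luminescence, with CellTiter-Fluor viability read first.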

[3] = qHTS assay to identify small molecule that activate the aryl hydrocarbon receptor (AhR) signaling pathway - cell viability counter screen (AID 743086);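 further: HepG2 liver cells carrying the AhR DRE luciferase reporter; series mostly up to about 70 µM; nearly all actives have a fitted effect of over 45% in size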
In short: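 HepG2-AhR-luc (HG2L7.5c1) cells, 4000/well, were preincubated 5 h at 37C, exposed to compound in qHTS format for 24 hr at 37C, then given CellTiter-Fluor for 30 min; viability was read as fluorescence in the reporter wells.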

[4] = target: Peroxisome proliferator-activated receptor gamma (Homo sapiens) (UniProt P37231); assay: qHTS assay to identify small molecule agonists of the peroxisome proliferator-activated receptor gamma (PPARg) signaling pathway (AID 743094; active means well fitted activation curve with a large enough effect in the signal ratio in the repeat runs, not every such curve was filed as active; the % refers to the signal ratio)
In short: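 Agonist activity was taken from a beta-lactamase reporter (FRET substrate, 1 h at room temperature) in HEK293H cells carrying a PPARg UAS-bla construct. Compounds in DMSO were incubated 17 h at 37C after a 5 h cell pre-incubation.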

[5] = qHTS assay for small molecule agonists of the antioxidant response element (ARE) signaling pathway - cell viability counter screen (AID 743203; calls by dose curve; further: nearly all actives have a fitted effect of over 55% in size)
In short: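 Viability counter screen: CellTiter-Glo luminescence, read after 30 min at room temperature, in ARE-bla HepG2 wells. Compound exposure lasted 16 h at 37C/5% CO2, following a 5 h pre-incubation of the cells after plating.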

[6] = qHTS assay for small molecule activators of the heat shock response signaling pathway (AID 743210; active means well fitted activation curve with a large enough effect in the signal ratio in the repeat runs, with a control signal flat, not every such curve was filed as active; the % refers to the signal ratio; further: series mostly up to about 63 µM)
In short: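 Heat shock element–beta-lactamase HeLa reporter cells; qHTS with compounds for 5 h at 37 C; detection by FRET substrate fluorescence after 2.5 h at RT.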

[7] = qHTS assay to identify small molecule agonists of the peroxisome proliferator-activated receptor delta (PPARd) signaling pathway - cell viability counter screen (AID 743211); further: nearly all actives have a fitted effect of over 55% in size
In short: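 PPARd-bla HEK293H cells (3000/well) were pre-incubated 5 h at 37 C, then exposed to compound for 17 h at 37 C. After 2 h with LiveBLAzer substrate, CellTiter-Glo was added to the same wells; luminescence read after 30 min at room temperature.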

[8] = target: Peroxisome proliferator-activated receptor delta (Homo sapiens) (UniProt Q03181); assay: qHTS assay to identify small molecule agonists of the peroxisome proliferator-activated receptor delta (PPARd) signaling pathway (AID 743212; calls by dose curve)
In short: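 Beta-lactamase reporter read by fluorescence (LiveBLAzer B/G FRET, 2 h, room temperature). Test agents, in DMSO, incubated at 37 C with PPARd-bla HEK293H cells.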

[9] = qHTS assay to identify small molecule antagonists of the peroxisome proliferator-activated receptor delta (PPARd) signaling pathway - cell viability counter screen (AID 743213); further: nearly all actives have a fitted effect of over 50% in size
In short: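 Cytotoxicity counter screen: CellTiter-Glo luminescence read 30 min after addition, in the same wells as the reporter assay. There, PPARd UAS-bla HEK293H cells (3000/well) were treated 17 h at 37 C with compound and 300 nM L165041.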

[10] = qHTS assay to identify small molecule agonists of the farnesoid-X-receptor (FXR) signaling pathway - cell viability counter screen (AID 743218); further: nearly all actives have a fitted effect of over 45% in size
In short: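 Viability counter screen in the same wells: CellTiter-Glo luminescence, 30 min room-temperature incubation, measured after the beta-lactamase read. Cells were GeneBLAzer FXR-UAS-bla HEK 293T, compound-treated 16 h at 37C.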

[11] = target: Vitamin D3 receptor (Homo sapiens) (UniProt P11473); assay: qHTS assay to identify small molecule agonists of the vitamin D receptor (VDR) signaling pathway (AID 743222; calls by dose curve)
In short: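 Agonist mode, beta-lactamase reporter: fluorescence from LiveBLAzer B/G FRET substrate (2 h, room temperature) read after 16 h compound treatment at 37 C of VDR-bla cells, which were pre-incubated 4 h after seeding.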

[12] = target: Vitamin D3 receptor (Homo sapiens) (UniProt P11473); assay: qHTS assay to identify small molecule antagonists of the vitamin D receptor (VDR) signaling pathway (AID 743223; active means well fitted inhibition curve with a large enough effect in the signal ratio in the repeat runs, not every such curve was filed as active; the % refers to the signal ratio)
In short: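 VDR-bla cells were treated with compound plus 3 nM final 1alpha,25-dihydroxyvitamin D3 for 16 h at 37C. Beta-lactamase reporter read by B/G FRET substrate fluorescence after 2 h at room temperature. qHTS format.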

[13] = qHTS assay to identify small molecule antagonists of the peroxisome proliferator-activated receptor gamma (PPARg) signaling pathway - cell viability counter screen (AID 743194); further: nearly all actives have a fitted effect of over 55% in size
In short: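 PPARg-UAS-bla HEK293H cells were plated, rested 5 h at 37 C, then treated with compounds plus rosiglitazone (50 nM final) for 17 h at 37 C; viability was then read by CellTiter-Glo luminescence after 30 min at room temperature.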

[14] = qHTS assay for small molecule agonists of the antioxidant response element (ARE) signaling pathway (AID 743202; active means well fitted activation curve with a large enough effect in the signal ratio in the repeat runs, not every such curve was filed as active; the % refers to the signal ratio)
In short: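 Following a 16 h, 37 C exposure of reporter HepG2 cells (ARE-driven beta-lactamase, 2,000 cells/well) to compounds, FRET substrate was applied for 2 h at room temperature and fluorescence intensity recorded.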

[15] = qHTS assay to identify small molecule antagonists of the farnesoid-X-receptor (FXR) signaling pathway - cell viability counter screen (AID 743221; active means well fitted cell-killing curve with a large enough effect in the repeat runs, not every such curve was filed as active; further: nearly all actives have a fitted effect of over 50% in size)
In short: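 GeneBLAzer FXR-UAS-bla HEK 293T cells, compound plus chenodeoxycholic acid (50 uM final), 16 h at 37 C. CellTiter-Glo added to the same wells after the beta-lactamase read; luminescence read after 30 min at room temperature as viability.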

[16] = qHTS assay for small molecule activators of the heat shock response signaling pathway - cell viability counter screen (AID 743209); further: nearly all actives have a fitted effect of over 50% in size
In short: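 Cytotoxicity counter screen run in the same wells as the heat-shock bla reporter assay: HeLa HSE-bla cells, 5 h compound exposure at 37 C, viability read by CellTiter-Glo luminescence.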

[17] = target: Peroxisome proliferator-activated receptor delta (Homo sapiens) (UniProt Q03181); assay: qHTS assay to identify small molecule antagonists of the peroxisome proliferator-activated receptor delta (PPARd) signaling pathway (AID 743215; active means well fitted inhibition curve with a large enough effect in the signal ratio in the repeat runs, not every such curve was filed as active; the % refers to the signal ratio;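 further: cells stimulated with agonist L165041 at 300 nM final during compound exposure; series mostly up to about 62 µM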)
In short: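 Agonist L165041 (300 nM final) added with compound to PPARd-bla HEK293H UAS-bla reporter cells; 17 h incubation at 37 C. Read-out: LiveBLAzer FRET substrate, 2 h at room temperature, fluorescence intensity.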

[18] = target: Peroxisome proliferator-activated receptor gamma (Homo sapiens) (UniProt P37231); assay: qHTS assay to identify small molecule antagonists of the peroxisome proliferator-activated receptor gamma (PPARg) signaling pathway (AID 743191; calls by dose curve; further: series mostly up to about 63 µM; nearly all actives have a fitted effect of over 30% in size)
In short: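 GeneBLAzer PPARg UAS-bla HEK293H cells carrying a UAS-driven beta-lactamase reporter were plated at 3000 cells/well, preincubated 5 h at 37C, then given compound for 17 h at 37C; LiveBLAzer B/G FRET substrate was read after 1 h at room temperature.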

[19] = target: Bile acid receptor (Homo sapiens) (UniProt Q96RI1); assay: qHTS assay to identify small molecule antagonists of the farnesoid-X-receptor (FXR) signaling pathway (AID 743217; active means well fitted inhibition curve with a large enough effect in the signal ratio in the repeat runs, not every such curve was filed as active; the % refers to the signal ratio)
In short: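 Antagonist mode: chenodeoxycholic acid at 50 uM final stimulates a UAS-driven beta-lactamase reporter in HEK 293T FXR-bla cells during 16 h, 37C compound exposure. Read-out is FRET substrate fluorescence after 2 h at room temperature.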

[20] = target: Bile acid receptor (Homo sapiens) (UniProt Q96RI1); assay: qHTS assay to identify small molecule agonists of the farnesoid-X-receptor (FXR) signaling pathway (AID 743220; active means well fitted activation curve with a large enough effect in the signal ratio in the repeat runs, not every such curve was filed as active; the % refers to the signal ratio)
In short: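 FXR-UAS-bla HEK 293T cells carrying a UAS-driven beta-lactamase reporter were plated for 5 h at 37C/5% CO2, then exposed to DMSO-dissolved Tox21 10K compounds for 16 h at 37C. A LiveBLAzer B/G FRET substrate was loaded for 2 h at room temperature before fluorescence reading.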

Chain of Vitamin D3 receptor (Homo sapiens) (P11473 whole entry, looked up): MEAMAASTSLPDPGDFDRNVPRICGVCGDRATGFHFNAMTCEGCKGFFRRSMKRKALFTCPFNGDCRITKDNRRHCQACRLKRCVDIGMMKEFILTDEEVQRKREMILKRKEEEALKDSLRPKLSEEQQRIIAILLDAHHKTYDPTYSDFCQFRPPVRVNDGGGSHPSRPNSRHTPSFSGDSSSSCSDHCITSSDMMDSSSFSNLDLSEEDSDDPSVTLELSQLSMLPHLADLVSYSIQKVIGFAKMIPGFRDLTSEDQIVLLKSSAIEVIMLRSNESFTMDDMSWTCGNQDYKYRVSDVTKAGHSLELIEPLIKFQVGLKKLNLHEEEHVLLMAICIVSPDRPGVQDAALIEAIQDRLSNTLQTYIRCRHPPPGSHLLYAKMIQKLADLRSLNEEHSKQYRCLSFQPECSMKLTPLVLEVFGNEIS
Chain of Bile acid receptor (Homo sapiens) (Q96RI1 whole entry, looked up): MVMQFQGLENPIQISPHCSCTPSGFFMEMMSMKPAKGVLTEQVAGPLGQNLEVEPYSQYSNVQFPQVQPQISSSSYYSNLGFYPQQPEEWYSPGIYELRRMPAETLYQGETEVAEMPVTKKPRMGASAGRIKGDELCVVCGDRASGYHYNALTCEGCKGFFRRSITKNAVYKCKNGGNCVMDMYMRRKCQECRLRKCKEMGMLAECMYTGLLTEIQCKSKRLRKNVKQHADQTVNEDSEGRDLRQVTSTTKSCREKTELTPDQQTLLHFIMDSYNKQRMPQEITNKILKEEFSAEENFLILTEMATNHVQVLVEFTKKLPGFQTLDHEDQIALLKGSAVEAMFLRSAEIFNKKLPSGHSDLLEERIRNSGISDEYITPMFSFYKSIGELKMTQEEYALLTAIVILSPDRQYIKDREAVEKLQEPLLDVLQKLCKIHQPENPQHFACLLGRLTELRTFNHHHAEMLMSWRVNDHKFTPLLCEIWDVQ
Chain of Aryl hydrocarbon receptor (Homo sapiens) (P35869 whole entry, looked up): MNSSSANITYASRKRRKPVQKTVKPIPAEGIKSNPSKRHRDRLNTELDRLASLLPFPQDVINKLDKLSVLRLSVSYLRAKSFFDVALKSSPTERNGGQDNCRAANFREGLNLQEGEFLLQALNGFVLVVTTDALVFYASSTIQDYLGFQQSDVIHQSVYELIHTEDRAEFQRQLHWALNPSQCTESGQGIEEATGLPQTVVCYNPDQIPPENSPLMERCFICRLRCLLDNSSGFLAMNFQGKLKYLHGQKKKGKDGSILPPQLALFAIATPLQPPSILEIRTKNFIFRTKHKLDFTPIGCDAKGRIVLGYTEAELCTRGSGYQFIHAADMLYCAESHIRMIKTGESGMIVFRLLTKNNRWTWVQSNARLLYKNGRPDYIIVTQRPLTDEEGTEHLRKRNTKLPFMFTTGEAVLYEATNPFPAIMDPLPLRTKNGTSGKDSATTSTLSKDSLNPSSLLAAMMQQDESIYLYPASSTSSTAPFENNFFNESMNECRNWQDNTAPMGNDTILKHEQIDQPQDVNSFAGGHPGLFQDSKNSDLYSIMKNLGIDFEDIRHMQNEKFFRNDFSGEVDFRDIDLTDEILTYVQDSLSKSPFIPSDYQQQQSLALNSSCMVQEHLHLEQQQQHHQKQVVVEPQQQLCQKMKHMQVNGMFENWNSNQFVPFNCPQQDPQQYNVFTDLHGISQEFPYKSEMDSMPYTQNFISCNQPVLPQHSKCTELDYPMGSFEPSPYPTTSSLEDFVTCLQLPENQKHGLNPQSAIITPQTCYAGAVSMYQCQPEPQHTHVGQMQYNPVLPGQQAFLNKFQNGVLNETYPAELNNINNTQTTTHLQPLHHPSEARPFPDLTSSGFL
Chain of Peroxisome proliferator-activated receptor delta (Homo sapiens) (Q03181 whole entry, looked up): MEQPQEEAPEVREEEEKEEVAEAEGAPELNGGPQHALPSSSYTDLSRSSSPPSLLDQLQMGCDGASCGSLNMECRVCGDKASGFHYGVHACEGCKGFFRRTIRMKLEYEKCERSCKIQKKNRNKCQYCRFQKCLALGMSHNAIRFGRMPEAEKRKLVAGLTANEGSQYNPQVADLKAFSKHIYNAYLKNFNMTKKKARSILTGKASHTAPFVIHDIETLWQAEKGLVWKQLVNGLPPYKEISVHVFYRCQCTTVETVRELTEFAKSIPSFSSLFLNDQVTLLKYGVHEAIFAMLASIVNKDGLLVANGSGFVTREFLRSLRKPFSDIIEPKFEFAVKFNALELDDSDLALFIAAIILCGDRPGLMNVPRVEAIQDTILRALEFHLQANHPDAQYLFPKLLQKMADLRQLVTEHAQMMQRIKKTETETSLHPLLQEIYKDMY
Chain of Peroxisome proliferator-activated receptor gamma (Homo sapiens) (P37231 whole entry, looked up): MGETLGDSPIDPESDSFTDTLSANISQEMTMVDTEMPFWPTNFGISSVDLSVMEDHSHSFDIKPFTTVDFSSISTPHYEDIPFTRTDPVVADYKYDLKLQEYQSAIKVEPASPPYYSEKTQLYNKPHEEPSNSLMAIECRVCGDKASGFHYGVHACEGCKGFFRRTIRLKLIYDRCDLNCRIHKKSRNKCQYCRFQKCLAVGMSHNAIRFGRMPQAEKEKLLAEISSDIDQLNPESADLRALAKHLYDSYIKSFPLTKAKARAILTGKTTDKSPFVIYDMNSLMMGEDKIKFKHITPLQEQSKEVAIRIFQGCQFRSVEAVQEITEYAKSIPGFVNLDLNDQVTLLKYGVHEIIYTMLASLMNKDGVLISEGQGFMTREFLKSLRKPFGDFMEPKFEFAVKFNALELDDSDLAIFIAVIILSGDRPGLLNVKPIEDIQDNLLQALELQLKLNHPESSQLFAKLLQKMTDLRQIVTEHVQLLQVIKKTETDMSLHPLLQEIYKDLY

SMILES	Potency [1]	Potency [2]	Potency [3]	outcome [4]	Potency [5]	outcome [6]	Potency [7]	outcome [8]	Potency [9]	Potency [10]	outcome [11]	outcome [12]	outcome [13]	Potency [14]	Potency [15]	outcome [16]	Potency [17]	Potency [18]	outcome [19]	outcome [20]
C/C=C(\C)C#N	inactive	inactive	inactive	inactive	inactive	inactive	inactive	inactive	inactive	inactive	inactive	inactive								
O=C[C@H](O)[C@@H](O)[C@H](O)[C@H](O)CO	inactive	inactive	inactive	inactive	inactive		inactive		inactive	inactive			inactive	inactive	inactive					
CC/C=C\CC/C=C/CO	inactive	inactive	inactive	inactive			inactive	inactive	inactive	inactive			inactive		inactive	inactive				
O=c1cc(-c2ccccc2)oc2ccccc12	inactive	24.3 µM (active) and 5.91 µM (active)	inactive	inactive	inactive	inactive	inactive	inactive	inactive		inactive	inactive	inactive		inactive	inactive				
NS(=O)(=O)c1cc2c(cc1Cl)NC(C1CC3C=CC1C3)NS2(=O)=O (stereo not given)	inactive	inactive	inactive	inactive		inactive	inactive	inactive	inactive		inactive	inactive	inactive	inactive			inactive			
CCC(=O)OC(C)c1ccccc1 (stereo not given)	inactive	inactive	inactive			inactive	inactive	inactive	inactive	inactive	inactive		inactive	inactive		inactive	inactive	inactive	inactive	inactive
N[C@H]1CN(c2c(F)cc3c(=O)c(C(=O)O)cn(C4C[C@H]4F)c3c2Cl)CC12CC2 (stereo not given in full)	inactive	inactive	inactive	inactive	inactive	inactive	inactive		inactive		inactive		inactive		inactive	inactive				
CC(C)CCCC(C)N (stereo not given)	inactive	inactive	inactive	inactive	inactive	inactive	inactive				inactive	inactive	inactive			inactive				
OC(CCN1CCCCC1)(c1ccccc1)C1CC2C=CC1C2 (stereo not given)	inactive	inactive	inactive	inactive		inactive	inactive	inactive			inactive	inactive	inactive		inactive	inactive	inactive		inactive	inactive
